Molecules are shown by their SMILES. Records with an inconclusive call do not appear. A call without a number means that no potency is given here. The source made the active and inactive calls. Calls follow the shape of the dose curve; as a rule, active = well fitted cell-killing curve with a large enough effect in the repeat runs; inconclusive = weak or mixed curves, or effect the other way; inactive = flat fitted curve, though single readings scatter.

The nature of the assay: qHTS assay to identify small molecule agonists of the TGF-beta/Smad signaling pathway - cell viability counter screen (AID 1346829). Also: top concentration of the series differs between compounds; nearly all actives have a fitted effect of over 45% in size. The settings on record: SBE-bla HEK293T viability, CellTiter-Glo luminescence, 5 h; series mostly up to 76.8 µM. An excerpt:
National Center for Advancing Translational Sciences [NCATS]
NIH Chemical Genomics Center [NCGC]
U.S. Environmental Protection Agency [EPA]
National Institutes of Environmental Health Sciences [NIEHS]
National Toxicology Program [NTP]
U.S. Food and Drug Administration [FDA]
Transforming growth factor beta (TGF-beta) superfamily consists of a large number of structurally related dimeric proteins that act as hormones or local mediators in regulating a wide range of biological functions. This superfamily includes TGF-betas themselves, the bone morphogenetic proteins (BMPs) and the activins. These ligands induce oligomerization of serine/threonine receptor kinases and phosphorylate the cytoplasmic signaling molecules of Smad protein family. CellSensor SBE-bla HEK 293T cell line (Life Technologies, Carlsbad, CA), responsive to TGF-beta was used to screen Tox21 10K compound library for identification of agonists/antagonists of the Smad signaling pathway. This cell line contains a beta-lactamase reporter gene under control of the Smad binding element (SBE) stably integrated into HEK 293T cells. Also cytotoxicity of the compounds was tested in parallel by measuring the cell viability using CellTiter-Glo assay system in the same wells.
Tox21 Assay Protocol Summary:
SBE-bla HEK 293T cells were dispensed at 4,000/well in 6 uL of assay medium into black wall/clear-bottom 1536-well plates using a Multidrop Combi (ThermoFisher Scientific, Waltham, MA) dispenser. After the assay plates were incubated at 37 C and 5% CO2 for an overnight, 23 nL of compounds dissolved in DMSO, positive controls or DMSO only was transferred to the assay plate by a Pintool station (Kalypsys, San Diego, CA). The assay plates were incubated at 37 C and 5% CO2 for 5 hr. One uL of LiveBLAzer B/G FRET substrate (Life Technologies) was added using a Flying Reagent Dispenser (FRD, Aurora Discovery, San Diego, CA) and the plates were incubated at room temperature for 2 hr. Fluorescence intensity (405 nm excitation, 460 nm and 530 nm emissions) was measured using an Envision plate reader (PerkinElmer, Shelton, CT). For cytotoxicity read, 4 uL of CellTiter-Glo reagent (Promega Corporation, Madison, WI) was added to each well of the assay plates using FRD. After 30min incubation at room temperature, the luminescence intensity was measured using ViewLux plate reader (PerkinElmer).
On the technique in general: Quantitative high-throughput screening tests each substance at several concentrations.
Take `COC(=O)CSc1cc(N=c2sc(=O)n3n2CCCC3)c(F)cc1Cl`: the Potency entry was “inactive”.
As for `CC[C@H](C)[C@@H](C(=O)O)n1sc2ccccc2c1=O`, the Potency result is “inactive”.
Still for that read-out and setting: the value for `O=C(O)c1cccc(N(Cc2cccnc2)c2ccc(OC(F)F)c(OC(F)F)c2)c1` was “inactive”; that for `CC(=O)OCCc1ccccc1` was “inactive”; that for `CCCc1ccccc1` was “inactive”.
On the same count and under the same terms, the value for `C=CC(=O)OCCOC(=O)CCC(=O)O` was “inactive”; that for `NCCCOCCOCCOCCCN` was “inactive”.
Still for that read-out and setting: under `Cn1c(=O)c2c(ncn2CC(O)CO)n(C)c1=O` (stereo not given) stands “inactive”; under `N=C(N=C(N)N)N1CCOCC1`, “inactive”.
Turning to `Cc1nc2ccccc2n1Cc1ccc(Cl)cc1`, the Potency entry was “inactive”.
Turning to `C[Si](C)O[Si](C)(C)O[Si](C)(C)O[Si](C)C`, the Potency result was “inactive”.
The same measure, in the same setting: the value for `CCCCCCCCCC=O` was “inactive”; that for `CN1CCC(OC(c2ccccc2)c2ccccc2)CC1` was “inactive”; that for `CCCCOc1cc(C(=O)OCCN(CC)CC)ccc1N` was “inactive”.
The same measure, in the same setting: under `O=c1[nH]cnc2ccccc12` stands “inactive”.
On the same count and under the same terms, under `CC(C)(C)c1cc(CCC(=O)OCC(COC(=O)CCc2cc(C(C)(C)C)c(O)c(C(C)(C)C)c2)(COC(=O)CCc2cc(C(C)(C)C)c(O)c(C(C)(C)C)c2)COC(=O)CCc2cc(C(C)(C)C)c(O)c(C(C)(C)C)c2)cc(C(C)(C)C)c1O` stands “inactive”.
For `CC(C)=CCCC(C)CC=O` (stereo not given), the Potency entry is “inactive”.
Still for that read-out and setting: the value for `CC(C)(C)C1CCCCC1O` (stereo not given) was “inactive”; that for `Cl/C(=C\n1cncn1)c1ccc(Cl)cc1Cl` was “inactive”.
Same read-out and setting: under `O=C(NS(=O)(=O)/C=C/c1cccs1)c1ccc(F)cc1Br` stands “inactive”; under `Cn1sccc1=O`, “inactive”; under `CC(=O)SCc1ccco1`, “inactive”.
The same measure, in the same setting: the value for `O=S1(=O)N=C(O)c2ccccc21` was “inactive”.
On to `Cc1ccc(C(=O)C(C)CN2CCCCC2)cc1` (stereo not given), for which the Potency result was “inactive”.
On to `CN1CCN(C2=Nc3ccccc3Sc3ccc(Cl)cc32)CC1`, for which the Potency result was “inactive”.
Still for that read-out and setting: under `Nc1ccc(C(=O)N2CC3CC(CN(Cc4ccccc4)C3)C2)cc1` stands “inactive”.
Still for that read-out and setting: the value for `CC1(C)CCC(C)(C)c2cc(NC(=O)c3ccc(C(=O)O)cc3)ccc21` was “inactive”; that for `Oc1ccc(Sc2ccc(O)cc2)cc1` was “inactive”.
On the same count and under the same terms, the value for `CCN(CC)C(C)CN1c2ccccc2Sc2ccccc21` (stereo not given) was “inactive”; that for `Oc1ccc(C(O)CNCCCCCCNCC(O)c2ccc(O)c(O)c2)cc1O` (stereo not given) was “inactive”.
On to `CCCCCCCCCCCCCCCCCBr`, for which the activity change, negative = cytotoxicity is 0.567% [at 15.8 µM] (inactive).
As for `c1ccc(OCc2ccc(CCCN3CCOCC3)cc2)cc1`, the Potency result was “inactive”.
Same read-out and setting: the value for `Cc1ccccc1N=Nc1ccc(N=Nc2c(O)ccc3ccccc23)c(C)c1` was “inactive”; that for `O=CNc1ccccc1` was “inactive”; that for `CC[C@H](C)[C@H](N)C(=O)O` was “inactive”.
Same read-out and setting: the value for `O=[N+]([O-])c1cccc(Cl)c1Cl` was “inactive”; that for `Cc1cc(C)c(S(=O)(=O)O)cc1N=Nc1cc(S(=O)(=O)O)c2ccccc2c1O` was “inactive”; that for `O=C(O)/C=C/c1cnc[nH]1` was “inactive”.
For the molecule `O=C1Nc2cc(Cl)ccc2Oc2ccccc21`, the Potency result is “inactive”.
The same measure, in the same setting: under `CCCC[C@H]1CN(CC2CCOCC2)C(=O)OC12CCN(C1(C)CCN(C(=O)c3c(C)ncnc3C)CC1)CC2` stands “inactive”.

The values are drawn from PubChem BioAssay (Tox21).
